HPGD inh: blocks human HPGD enzyme activity | P15428 | purified HPGD, NADH fluorescence kinetic, PGE2 substrate | Potency, µM, inactives show top-dose activity change, negative = inhibition, actives largely listed as inhibitors | hit rate 4.3% among 150,000 | AID 894; also: potency is read from the fitted curve at half-maximal effect
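20 nM HPGD preincubated 15 min at room temperature with compound in 50 mM Tris-HCl pH 8, 0.01% Tween 20. Started with 1 mM NAD+ and 30 uM prostaglandin E2; NADH fluorescence (360/450 nm) read 5 times over 30-s intervals, last minus first.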
PNC inhibitor: inhibitors of perinucleolar compartment assembly | PC3M PTB-GFP, PNC prevalence imaging, 16 h; active compounds read low | activity change (PNC), negative = inhibition, % at 10 µM | hit rate 3.1% among 140,000;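 active = readout at or below -70, meaning at least 70% loss of cells showing the perinucleolar compartment, a nuclear body marking cancer cells; inconclusive = readout between -30 and a set limit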;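 also: plate controls were DMSO wells for no effect and camptothecin positive control wells for full effect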
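Compounds are pinned in duplicate onto adhered PC3M cells stably expressing GFP-tagged PTB and incubated 16 h at 37 C. Cells are then fixed, nuclei stained with Hoechst, and PNC-positive cells counted.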
Lamin A splicing: changes lamin A minigene splicing in HeLa cells | HeLa LMNA splicing GFP/RFP minigene ratio, 48 h | Potency, µM (highest dose often 46.1 µM), inactives show top-dose ratio change, negative = inhibition, usual class: inhibitors | hit rate 0.01% among 200,000; active = well fitted inhibition curve with a large enough effect in the signal ratio, with a control signal flat, not every such curve was filed as active; inconclusive = small, poorly fitted or top-dose-only effect, or effect the other way, or a change in a side signal; the % refers to the signal ratio; also: potency is read from the fitted curve at half-maximal effect
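Read-out is the ratio of GFP to DsRed2 object intensity, acquired by 488 nm laser-scanning cytometry on HeLa lamin A-EGFP minigene reporter cells. Compound incubation 48 hrs at 37 °C in Opti-MEM with 2% FBS; DMSO 0.5% final.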
12-hLO inh: blocks human 12-lipoxygenase activity; AID 1452; purified 12-hLO, xylenol orange hydroperoxide absorbance; Potency, µM (highest dose often 57.1 µM), inactives show at the top dose activity change, negative = inhibition, usual class: inhibitors; hit rate 0.12% among 150,000; active = well fitted inhibition curve with a large enough effect; inconclusive = small, poorly fitted or top-dose-only effect; also: potency is read from the fitted curve at half-maximal effect; nearly all actives have a fitted effect of over 55% in size
Target sequence (P18054 whole entry, looked up): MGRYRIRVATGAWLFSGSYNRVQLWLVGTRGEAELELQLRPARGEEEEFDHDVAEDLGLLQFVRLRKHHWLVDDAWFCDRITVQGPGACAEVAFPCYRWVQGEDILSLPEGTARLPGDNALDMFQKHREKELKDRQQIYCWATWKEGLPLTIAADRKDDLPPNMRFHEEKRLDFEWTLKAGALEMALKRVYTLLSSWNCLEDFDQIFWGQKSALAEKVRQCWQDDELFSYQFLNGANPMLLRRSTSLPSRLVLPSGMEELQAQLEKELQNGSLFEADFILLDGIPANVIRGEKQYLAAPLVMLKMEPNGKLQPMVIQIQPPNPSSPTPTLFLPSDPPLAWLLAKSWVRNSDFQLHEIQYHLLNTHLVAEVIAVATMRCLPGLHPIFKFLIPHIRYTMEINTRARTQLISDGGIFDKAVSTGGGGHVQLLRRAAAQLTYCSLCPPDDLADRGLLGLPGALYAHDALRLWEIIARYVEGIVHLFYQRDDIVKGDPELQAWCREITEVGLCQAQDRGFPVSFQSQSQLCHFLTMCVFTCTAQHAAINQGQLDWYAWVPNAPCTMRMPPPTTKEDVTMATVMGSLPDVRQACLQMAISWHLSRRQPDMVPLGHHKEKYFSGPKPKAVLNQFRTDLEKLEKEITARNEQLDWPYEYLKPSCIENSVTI
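Purified human 12hLO (150 nM final) was preincubated with compounds for 15 min at room temperature in 25 mM Hepes pH 7.0, 0.01% Triton X-100, then reacted with 40 uM arachidonic acid for 30 min. Hydroperoxide was detected with ferrous iron/xylenol orange.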
ALDH1A1 inh: ALDH1A1 (human) enzyme inhibition | hit rate 7.3% among 220,000 | AID 1030 | Purified ALDH1A1, NADH fluorescence, propionaldehyde substrate | Potency, µM (highest dose often 75.3 µM), without a hit: top-dose activity, negative = inhibition, hits mostly inhibitors;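 also: potency is read from the fitted curve at half-maximal effect; plate controls were no enzyme wells and a reference inhibitor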
The depositor's hits bear a star; [ ] = dose if it differs, or a comment. An excerpt weighted towards active compounds, which were near 10% of everything screened. Unless noted, calls follow the shape of the dose curve; as a rule, active = well fitted inhibition curve with a large enough effect (not every such curve was filed as active); inconclusive = small, poorly fitted or top-dose-only effect, or another doubt; inactive = no such curve, though single readings can be large or run the other way. Unless noted, % is scaled to controls: 0 for no effect and ±100 for the full control effect.

How did CCC(=O)Nc1ccc(NC(=O)CSc2nnnn2-c2ccc3c(c2)OCCO3)cc1 do in these assays?
ALDH1A1 inh: 8%

What do the screens show for `CCOC(=O)c1ccc(N/C=C2/CCCC(C)C2=O)cc1` (configuration not stated)?
HPGD inh: -9%; PNC inhibitor: -10; Lamin A splicing: 3%; 12-hLO inh: -6%; ALDH1A1 inh: inconclusive

What do the screens show for `CN(C)C(=O)NC(NC(=S)Nc1ccccc1)C(Cl)(Cl)Cl` (configuration not stated)?
Lamin A splicing: 15%[46 µM]; ALDH1A1 inh: 13µM*

What do the screens show for `CN[C@@H]1[C@H](O[C@H]2[C@@H](O[C@@H]3[C@@H](O)[C@@H](O)[C@@H](N=C(N)N)[C@@H](O)[C@@H]3N=C(N)N)O[C@@H](C)[C@]2(O)CO)O[C@H](CO)[C@@H](O)[C@@H]1O`?
HPGD inh: -4%; Lamin A splicing: inconclusive; 12-hLO inh: 0%[25.6 µM]; ALDH1A1 inh: 7%[20.9 µM]

What do the screens show for `COc1ccc(C2=NOC(C(=O)NCc3ccco3)C2)cc1` (configuration not stated)?
HPGD inh: inconclusive; PNC inhibitor: 9; Lamin A splicing: inconclusive; 12-hLO inh: 5%; ALDH1A1 inh: 22µM*

What do the screens show for `CSc1cccc(NC(=O)COc2ccccc2)c1`?
HPGD inh: 18µM*; PNC inhibitor: -10; Lamin A splicing: 13%; 12-hLO inh: 2%; ALDH1A1 inh: inconclusive

What do the screens show for `Cc1[nH]c2ccccc2c1C(=O)COC(=O)c1ccc([N+](=O)[O-])s1`?
ALDH1A1 inh: 11µM*

Results for CN(C)S(=O)(=O)N(CC(=O)NCCSCc1ccccc1Cl)c1ccccc1 ?
Lamin A splicing: 2%[46 µM]

How did CC1(C)CC(=O)C(=CN2CCN(C(=O)c3ccco3)CC2)C(=O)C1 do in these assays?
HPGD inh: -9%; PNC inhibitor: inconclusive; Lamin A splicing: 0%; 12-hLO inh: 0%; ALDH1A1 inh: 22µM*

What do the screens show for `CCOC(=O)c1c(C)[nH]c(C)c1C(=O)CSc1nnc(-c2ccco2)n1Cc1ccccc1`?
HPGD inh: -7%; PNC inhibitor: 34; Lamin A splicing: inconclusive; 12-hLO inh: -3%; ALDH1A1 inh: 16µM*

How did Cc1ccc(CSc2nnc(Nc3ccc(C)cc3)s2)cc1 do in these assays?
HPGD inh: -15%; PNC inhibitor: 47; Lamin A splicing: 1%; 12-hLO inh: -6%; ALDH1A1 inh: inconclusive

What do the screens show for `Cn1cccc1/C=N/NC(=O)c1ccn[nH]1`?
HPGD inh: -5%; PNC inhibitor: -119*; Lamin A splicing: -13%; 12-hLO inh: 5%; ALDH1A1 inh: 3%

What do the screens show for `N#C/C(=C/c1ccc(O)c(O)c1)C(=O)OC/C=C/c1ccccc1`?
ALDH1A1 inh: 4.5µM*

Results for Cc1ccc(S(=O)(=O)Oc2cccc(/C=N/n3cnnc3)c2)cc1 ?
HPGD inh: inconclusive; PNC inhibitor: 18; Lamin A splicing: inconclusive; 12-hLO inh: 1%; ALDH1A1 inh: 0.89µM*

Results for CCCS(=O)(=O)N1CC(=O)N(c2cc(C)cc(C)c2)C(C)(C(=O)NC2CCCCCC2)C1 (configuration not stated) ?
Lamin A splicing: -5%[46 µM]

What do the screens show for `Cc1ccc(-c2csc3ncnc(SCC(=O)Nc4nnc(C)s4)c23)cc1`?
HPGD inh: -7%; PNC inhibitor: inconclusive; Lamin A splicing: -4%; 12-hLO inh: -3%; ALDH1A1 inh: 8%

What do the screens show for `O=C(NCc1ccco1)c1cnn2c1NC(c1ccccc1)CC2C(F)(F)F` (configuration not stated)?
HPGD inh: 28µM*; PNC inhibitor: inconclusive; Lamin A splicing: -1%; 12-hLO inh: -3%; ALDH1A1 inh: -4%

What do the screens show for `CCN(CC)c1ccc(NS(=O)(=O)c2ccc3c(c2)oc(=O)n3C)c(C)c1`?
HPGD inh: 13µM*; PNC inhibitor: 21; Lamin A splicing: -6%; 12-hLO inh: -26%; ALDH1A1 inh: inconclusive

How did O=C(NC1CCN(C(=O)N2c3ccccc3Sc3ccccc32)CC1)c1ccccc1F do in these assays?
HPGD inh: -10%; PNC inhibitor: -9; Lamin A splicing: -2%; 12-hLO inh: inconclusive; ALDH1A1 inh: 11µM*

How did CC1=C(C(=O)OCc2ccc(C)cc2)C(c2ccc(O)c([N+](=O)[O-])c2)NC(=O)N1 (configuration not stated) do in these assays?
Lamin A splicing: 17%[46 µM]; ALDH1A1 inh: 0%

What do the screens show for `CCCC(=O)Nc1nnc(SCc2cc(=O)n3ccccc3n2)s1`?
Lamin A splicing: -19%[46 µM]

Results for COc1cc([N+](=O)[O-])ccc1NC(=O)N1CCC2(CC1)Nc1ccccc1-n1cccc12 ?
Lamin A splicing: -4%[46 µM]

How did CCOc1cc2[nH]c(=O)n(CCC(=O)N3CCN(c4cccc(Cl)c4)CC3)c(=O)c2cc1OCC do in these assays?
Lamin A splicing: 7%[46 µM]

How did Cc1ccc(C2CC(c3ccccc3)=NN2C(=S)Nc2ccccc2)o1 (configuration not stated) do in these assays?
HPGD inh: 18µM*; PNC inhibitor: -88*; Lamin A splicing: -20%; 12-hLO inh: inconclusive; ALDH1A1 inh: 2µM*

Results for Cc1nc(NCCc2ccc(S(N)(=O)=O)cc2)c2c(C)c(C)sc2n1 ?
HPGD inh: -9%; PNC inhibitor: inconclusive; Lamin A splicing: inconclusive; 12-hLO inh: 4%; ALDH1A1 inh: -10%

How did N#Cc1c(NC(=O)CN2CCN(C(=O)c3ccco3)CC2)sc2c1CCCCC2 do in these assays?
HPGD inh: 8.9µM*; PNC inhibitor: -26; Lamin A splicing: -18%; 12-hLO inh: 1%; ALDH1A1 inh: 7.1µM*

How did CCOC(=O)c1c(C)oc2ncnc(Nc3cc(Cl)ccc3OC)c12 do in these assays?
Lamin A splicing: 9%[46 µM]

How did Cc1cc(=O)oc2cc(OCC(=O)NCCc3nc4ccccc4[nH]3)ccc12 do in these assays?
HPGD inh: inconclusive; PNC inhibitor: -87*; Lamin A splicing: 11%; 12-hLO inh: 19%; ALDH1A1 inh: inconclusive

What do the screens show for `Cc1ccc(NC(=O)CSc2ncn(-c3ccccc3)n2)cc1C`?
HPGD inh: -6%; PNC inhibitor: 29; Lamin A splicing: -8%; 12-hLO inh: -6%; ALDH1A1 inh: 7%

How did COC(=O)N1[C@H]2CC[C@@]3(C)C=C(C)O[C@]1(C)C3c1ccccc12 do in these assays?
HPGD inh: -2%; ALDH1A1 inh: 19%

Screens from PubChem.
